# Assay results: the supplement of paper PMC8728848
# This is one part of a sample in which the strongest signals are shown more often than they occur.
# B1: CFEM-PPm (Pichia pastoris), F2QPV1 (protein)
# chain: AVATPPACLLACAAEVVKESSDCDALNNIQCICENEGSAIHACLESTCPDGLSSTALQSFEDVCE
# What was measured:
# Experiment in all cases: glycan array binding signal (z-score within array); higher = stronger binding
# Settings in all cases: glycan notation: IUPAC condensed, linker removed
# [1] = molecular target: Gal(b1-4)GlcNAc(b1-3)Gal(b1-4)GlcNAc(b1-3)Gal(b1-4)GlcNAc(b1-3)Gal(b1-4)GlcNAc(b1-2)Man(a1-3)[Gal(b1-4)GlcNAc(b1-3)Gal(b1-4)GlcNAc(b1-3)Gal(b1-4)GlcNAc(b1-3)Gal(b1-4)GlcNAc(b1-2)Man(a1-6)]Man(b1-4)GlcNAc(b1-4)GlcNAc
# In short: (§1)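 Glycan array data came from 3228 arrays in the Consortium for Functional Glycomics database, and only arrays with an available protein sequence were kept. Glycan names were put into IUPAC-condensed notation, and columns mapping to the same glycan were averaged. The binding signal is a within-array Z-score, averaged across arrays of one protein sequence run at different concentrations or buffers and across linkers. A negative Z-score can be read as non-binding.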
# [2] = molecular target: Gal(b1-4)GlcNAc(b1-3)Gal(b1-4)GlcNAc(b1-3)Gal(b1-4)GlcNAc(b1-3)Gal(b1-4)GlcNAc(b1-3)Gal(b1-4)GlcNAc(b1-2)Man(a1-3)[Gal(b1-4)GlcNAc(b1-3)Gal(b1-4)GlcNAc(b1-3)Gal(b1-4)GlcNAc(b1-3)Gal(b1-4)GlcNAc(b1-3)Gal(b1-4)GlcNAc(b1-2)Man(a1-6)]Man(b1-4)GlcNAc(b1-4)[Fuc(a1-6)]GlcNAc
# In short: as §1
# [3] = molecular target: Gal(b1-4)GlcNAc(b1-6)[Gal(b1-3)]GalNAc
# In short: as §1
# [4] = molecular target: Gal3S(b1-3)[Fuc(a1-4)]GlcNAc
# In short: as §1
# GalNAc(a1-3)GalNAc = molecular target: GalNAc(a1-3)GalNAc
# In short: as §1
# [5] = molecular target: GalNAc(b1-4)GlcNAc(b1-2)Man(a1-3)[GalNAc(b1-4)GlcNAc(b1-2)Man(a1-6)]Man(b1-4)GlcNAc(b1-4)GlcNAc
# In short: as §1
# [6] = molecular target: GalNAc(b1-4)GlcNAc(b1-3)GalNAc(b1-4)GlcNAc
# In short: as §1
# GlcA(b1-6)Gal = molecular target: GlcA(b1-6)Gal
# In short: as §1
# [7] = molecular target: GlcNAc(a1-4)Gal(b1-4)GlcNAc
# In short: as §1
# [8] = molecular target: GlcNAc(b1-3)Gal(b1-4)GlcNAc
# In short: as §1
# [9] = molecular target: GlcNAc(b1-3)Gal(b1-4)GlcNAc(b1-6)[Gal(b1-3)]GalNAc
# In short: as §1
# [10] = molecular target: GlcNAc(b1-3)Gal(b1-4)GlcNAc(b1-6)[GlcNAc(b1-3)Gal(b1-3)]GalNAc
# In short: as §1
# [11] = molecular target: GlcNAc(b1-3)Gal(b1-4)GlcNAc(b1-6)[GlcNAc(b1-3)]Gal(b1-4)GlcNAc
# In short: as §1
# [12] = molecular target: Kdn(a2-3)Gal(b1-4)[Fuc(a1-3)]GlcNAc
# In short: as §1
# [13] = molecular target: Neu5Ac(a2-3)Gal(b1-4)GlcNAc(b1-2)Man(a1-3)[Neu5Ac(a2-3)Gal(b1-4)GlcNAc(b1-2)Man(a1-6)]Man(b1-4)GlcNAc(b1-4)GlcNAc
# In short: as §1
# [14] = molecular target: Neu5Ac(a2-3)Gal(b1-4)GlcNAc(b1-3)Gal(b1-3)GlcNAc
# In short: as §1
# [15] = molecular target: Neu5Ac(a2-3)Gal(b1-4)GlcNAc(b1-3)Gal(b1-4)GlcNAc(b1-3)GalNAc
# In short: as §1
# [16] = molecular target: Neu5Ac(a2-3)Gal(b1-4)GlcNAc(b1-3)Gal(b1-4)GlcNAc(b1-6)[Gal(b1-3)]GalNAc
# In short: as §1
# [17] = molecular target: Neu5Ac(a2-6)Gal(b1-4)GlcNAc(b1-2)Man(a1-3)Man(b1-4)GlcNAc(b1-4)GlcNAc
# In short: as §1
# [18] = molecular target: Neu5Ac(a2-6)Gal(b1-4)GlcNAc(b1-2)Man(a1-3)[Man(a1-6)]Man(b1-4)GlcNAc(b1-4)GlcNAc
# In short: as §1
# [19] = molecular target: Neu5Ac(a2-6)Gal(b1-4)GlcNAc(b1-2)Man(a1-6)[Man(a1-3)]Man(b1-4)GlcNAc(b1-4)GlcNAc
# In short: as §1
# [20] = molecular target: Neu5Ac(a2-6)Gal(b1-4)GlcNAc(b1-3)[Neu5Ac(a2-6)Gal(b1-4)GlcNAc(b1-6)]GalNAc
# In short: as §1
# [21] = molecular target: Neu5Ac(a2-6)GlcNAc(b1-4)GlcNAc(b1-4)GlcNAc
# In short: as §1
# [22] = molecular target: Neu5Ac(a2-8)Neu5Ac(a2-3)Gal(b1-3)GalNAc(b1-4)[Neu5Ac(a2-3)]Gal(b1-4)Glc
# In short: as §1
# [23] = molecular target: Neu5Ac(a2-8)Neu5Ac(a2-8)Neu5Ac(a2-8)Neu5Ac(a2-3)[GalNAc(b1-4)]Gal(b1-4)Glc
# In short: as §1
# [24] = molecular target: Neu5Gc(b2-6)Gal(b1-4)GlcNAc
# In short: as §1
binder,measurement,setting,value
B1,glycan array binding signal (z-score),[1],-0.09
same,glycan array binding signal (z-score),[2],-0.233
same,glycan array binding signal (z-score),[3],1.67
same,glycan array binding signal (z-score),[4],-0.262
same,glycan array binding signal (z-score),GalNAc(a1-3)GalNAc,-0.194
same,glycan array binding signal (z-score),[5],0.149
same,glycan array binding signal (z-score),[6],-0.226
same,glycan array binding signal (z-score),GlcA(b1-6)Gal,2.41
same,glycan array binding signal (z-score),[7],-0.205
same,glycan array binding signal (z-score),[8],0.308
same,glycan array binding signal (z-score),[9],0.543
same,glycan array binding signal (z-score),[10],-0.173
same,glycan array binding signal (z-score),[11],-0.353
same,glycan array binding signal (z-score),[12],0.034
same,glycan array binding signal (z-score),[13],-0.218
same,glycan array binding signal (z-score),[14],-0.197
same,glycan array binding signal (z-score),[15],-0.282
same,glycan array binding signal (z-score),[16],0.598
same,glycan array binding signal (z-score),[17],-0.215
same,glycan array binding signal (z-score),[18],-0.253
same,glycan array binding signal (z-score),[19],-0.345
same,glycan array binding signal (z-score),[20],0.043
same,glycan array binding signal (z-score),[21],-0.354
same,glycan array binding signal (z-score),[22],0.442
same,glycan array binding signal (z-score),[23],-0.319
same,glycan array binding signal (z-score),[24],-0.034
